Measurements as given in the supplement of paper PMC11732987, “Enantioselective OTUD7B fragment discovery through chemoproteomics screening and high-throughput optimisation” (Communications Chemistry, 2025).

What was measured:
Experiment in all cases: log2 ratio of Biotin-Ahx-Ub-VS probe labelling (fragment/DMSO); higher = less target engagement (more negative = stronger competition), active = hit call of the paper (q ≤ 0.05, log2 ratio ≤ -1)
Details in all cases: compound concentration: 200 uM; treatment time: 3 h
[1] = biological target: T1, USP42 (UniProt Q9H9J4)
T1 sequence (whole entry): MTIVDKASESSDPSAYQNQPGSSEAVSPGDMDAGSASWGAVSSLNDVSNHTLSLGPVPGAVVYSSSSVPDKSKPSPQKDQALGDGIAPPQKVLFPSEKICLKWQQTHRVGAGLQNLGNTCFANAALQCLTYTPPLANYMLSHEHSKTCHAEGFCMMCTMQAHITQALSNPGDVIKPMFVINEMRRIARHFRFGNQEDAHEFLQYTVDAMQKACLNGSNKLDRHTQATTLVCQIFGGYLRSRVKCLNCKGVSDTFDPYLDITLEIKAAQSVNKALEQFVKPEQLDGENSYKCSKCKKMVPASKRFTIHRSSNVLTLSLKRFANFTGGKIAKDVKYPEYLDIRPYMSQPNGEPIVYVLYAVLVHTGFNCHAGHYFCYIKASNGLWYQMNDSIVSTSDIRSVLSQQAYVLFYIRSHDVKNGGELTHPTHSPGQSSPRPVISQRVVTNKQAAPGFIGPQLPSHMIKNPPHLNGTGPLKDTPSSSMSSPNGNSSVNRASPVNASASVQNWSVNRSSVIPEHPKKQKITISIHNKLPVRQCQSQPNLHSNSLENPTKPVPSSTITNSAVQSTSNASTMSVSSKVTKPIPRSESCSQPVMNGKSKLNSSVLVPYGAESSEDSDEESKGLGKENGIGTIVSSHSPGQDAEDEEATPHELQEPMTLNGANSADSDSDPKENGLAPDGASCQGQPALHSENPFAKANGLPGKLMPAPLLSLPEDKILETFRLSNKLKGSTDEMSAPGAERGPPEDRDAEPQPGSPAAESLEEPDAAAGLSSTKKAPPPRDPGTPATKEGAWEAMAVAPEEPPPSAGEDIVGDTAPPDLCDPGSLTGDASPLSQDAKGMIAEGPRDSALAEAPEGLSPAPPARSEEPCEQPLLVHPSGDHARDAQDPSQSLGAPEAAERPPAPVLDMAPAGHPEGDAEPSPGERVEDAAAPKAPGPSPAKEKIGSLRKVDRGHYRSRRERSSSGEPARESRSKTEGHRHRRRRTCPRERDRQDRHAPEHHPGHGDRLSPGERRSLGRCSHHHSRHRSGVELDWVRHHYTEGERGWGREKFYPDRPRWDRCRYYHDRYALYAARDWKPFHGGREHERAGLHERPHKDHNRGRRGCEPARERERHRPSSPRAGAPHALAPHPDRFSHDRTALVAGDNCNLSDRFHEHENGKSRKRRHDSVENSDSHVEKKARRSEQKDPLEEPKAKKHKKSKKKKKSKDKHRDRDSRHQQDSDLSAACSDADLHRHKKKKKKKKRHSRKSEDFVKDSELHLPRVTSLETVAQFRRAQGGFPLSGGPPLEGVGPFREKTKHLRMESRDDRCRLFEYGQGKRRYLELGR
How it was run: (§1)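 Global-median-normalised Spectronaut label-free quantities were compared by unpaired t-test, and values are average log2 ratios of fragment over vehicle. Only proteins with ≥2 unique peptides were used. HEK293T lysate (495 µg per sample) was treated in triplicate with fragment at 200 µM or vehicle for 3 h and then with Biotin-Ahx-Ub-VS at 0.5 µM final for 1 h. Labelled DUBs were then NeutrAvidin-enriched, digested with LysC and trypsin, and run by diaPASEF LC-MS/MS.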

[2] = biological target: USP46 (UniProt P62068)
How it was run: as §1

[3] = biological target: T2, USP47 (UniProt Q96K76)
T2 sequence (whole entry): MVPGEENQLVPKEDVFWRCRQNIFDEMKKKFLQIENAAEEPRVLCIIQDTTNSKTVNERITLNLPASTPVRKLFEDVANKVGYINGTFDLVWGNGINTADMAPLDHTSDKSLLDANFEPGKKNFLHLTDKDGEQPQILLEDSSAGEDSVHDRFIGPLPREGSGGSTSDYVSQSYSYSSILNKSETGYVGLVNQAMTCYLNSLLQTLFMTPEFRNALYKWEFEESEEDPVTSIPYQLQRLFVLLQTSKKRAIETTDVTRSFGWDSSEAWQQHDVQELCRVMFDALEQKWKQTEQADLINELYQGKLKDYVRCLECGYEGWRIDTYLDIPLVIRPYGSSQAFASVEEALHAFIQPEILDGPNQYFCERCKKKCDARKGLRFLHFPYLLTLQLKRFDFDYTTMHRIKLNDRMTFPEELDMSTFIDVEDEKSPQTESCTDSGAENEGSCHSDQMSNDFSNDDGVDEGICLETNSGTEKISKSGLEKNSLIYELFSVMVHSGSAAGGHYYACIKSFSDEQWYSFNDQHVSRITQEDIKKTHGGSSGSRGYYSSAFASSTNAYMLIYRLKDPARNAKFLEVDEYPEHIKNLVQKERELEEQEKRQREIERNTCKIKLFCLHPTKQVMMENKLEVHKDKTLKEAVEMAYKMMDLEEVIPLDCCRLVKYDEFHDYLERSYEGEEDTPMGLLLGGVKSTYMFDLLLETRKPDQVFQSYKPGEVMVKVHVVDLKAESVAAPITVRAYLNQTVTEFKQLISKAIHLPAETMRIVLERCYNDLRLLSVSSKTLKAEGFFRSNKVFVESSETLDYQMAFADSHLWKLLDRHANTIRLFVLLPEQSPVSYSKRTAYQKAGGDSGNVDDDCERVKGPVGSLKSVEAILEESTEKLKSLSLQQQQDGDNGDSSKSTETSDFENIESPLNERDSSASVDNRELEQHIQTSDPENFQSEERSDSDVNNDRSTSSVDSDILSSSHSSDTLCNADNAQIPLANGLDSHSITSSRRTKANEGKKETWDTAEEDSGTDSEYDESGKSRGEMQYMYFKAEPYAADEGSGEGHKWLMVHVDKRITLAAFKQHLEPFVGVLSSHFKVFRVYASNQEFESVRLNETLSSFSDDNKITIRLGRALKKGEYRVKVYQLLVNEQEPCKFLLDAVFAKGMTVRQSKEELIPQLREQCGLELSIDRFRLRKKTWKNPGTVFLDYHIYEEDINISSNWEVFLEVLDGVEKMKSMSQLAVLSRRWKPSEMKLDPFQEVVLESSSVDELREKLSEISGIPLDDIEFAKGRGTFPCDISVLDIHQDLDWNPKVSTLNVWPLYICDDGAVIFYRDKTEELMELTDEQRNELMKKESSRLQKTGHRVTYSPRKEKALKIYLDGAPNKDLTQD
How it was run: as §1

[4] = biological target: T3, USP48 (UniProt Q86UV5)
T3 sequence (whole entry): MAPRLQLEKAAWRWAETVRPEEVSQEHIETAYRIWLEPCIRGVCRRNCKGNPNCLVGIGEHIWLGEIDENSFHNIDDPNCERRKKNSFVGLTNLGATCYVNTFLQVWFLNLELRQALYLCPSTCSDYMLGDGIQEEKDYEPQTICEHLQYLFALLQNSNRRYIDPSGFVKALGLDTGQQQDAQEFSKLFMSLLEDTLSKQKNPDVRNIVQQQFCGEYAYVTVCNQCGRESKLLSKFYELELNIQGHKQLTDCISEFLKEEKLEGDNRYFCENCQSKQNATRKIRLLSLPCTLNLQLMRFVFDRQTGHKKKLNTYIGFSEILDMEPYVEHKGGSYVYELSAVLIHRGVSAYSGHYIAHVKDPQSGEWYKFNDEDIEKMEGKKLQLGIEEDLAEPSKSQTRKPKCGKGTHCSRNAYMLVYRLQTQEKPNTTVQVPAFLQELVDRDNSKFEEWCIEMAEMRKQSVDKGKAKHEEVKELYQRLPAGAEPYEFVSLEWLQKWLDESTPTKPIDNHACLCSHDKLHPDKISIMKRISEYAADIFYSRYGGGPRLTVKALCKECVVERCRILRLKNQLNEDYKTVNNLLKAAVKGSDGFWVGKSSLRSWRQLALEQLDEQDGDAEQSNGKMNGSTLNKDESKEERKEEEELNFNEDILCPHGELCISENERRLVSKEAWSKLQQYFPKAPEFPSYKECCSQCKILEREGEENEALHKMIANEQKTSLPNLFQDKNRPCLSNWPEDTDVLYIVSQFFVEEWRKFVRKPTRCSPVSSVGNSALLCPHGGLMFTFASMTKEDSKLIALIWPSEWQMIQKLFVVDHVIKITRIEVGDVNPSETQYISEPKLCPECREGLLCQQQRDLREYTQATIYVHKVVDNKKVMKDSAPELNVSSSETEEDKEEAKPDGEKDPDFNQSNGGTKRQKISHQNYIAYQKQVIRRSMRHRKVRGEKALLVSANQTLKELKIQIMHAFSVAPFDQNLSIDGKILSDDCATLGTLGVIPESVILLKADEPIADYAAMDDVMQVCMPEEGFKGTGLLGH
How it was run: as §1

[5] = biological target: T4, USP5 (UniProt P45974)
T4 sequence (whole entry): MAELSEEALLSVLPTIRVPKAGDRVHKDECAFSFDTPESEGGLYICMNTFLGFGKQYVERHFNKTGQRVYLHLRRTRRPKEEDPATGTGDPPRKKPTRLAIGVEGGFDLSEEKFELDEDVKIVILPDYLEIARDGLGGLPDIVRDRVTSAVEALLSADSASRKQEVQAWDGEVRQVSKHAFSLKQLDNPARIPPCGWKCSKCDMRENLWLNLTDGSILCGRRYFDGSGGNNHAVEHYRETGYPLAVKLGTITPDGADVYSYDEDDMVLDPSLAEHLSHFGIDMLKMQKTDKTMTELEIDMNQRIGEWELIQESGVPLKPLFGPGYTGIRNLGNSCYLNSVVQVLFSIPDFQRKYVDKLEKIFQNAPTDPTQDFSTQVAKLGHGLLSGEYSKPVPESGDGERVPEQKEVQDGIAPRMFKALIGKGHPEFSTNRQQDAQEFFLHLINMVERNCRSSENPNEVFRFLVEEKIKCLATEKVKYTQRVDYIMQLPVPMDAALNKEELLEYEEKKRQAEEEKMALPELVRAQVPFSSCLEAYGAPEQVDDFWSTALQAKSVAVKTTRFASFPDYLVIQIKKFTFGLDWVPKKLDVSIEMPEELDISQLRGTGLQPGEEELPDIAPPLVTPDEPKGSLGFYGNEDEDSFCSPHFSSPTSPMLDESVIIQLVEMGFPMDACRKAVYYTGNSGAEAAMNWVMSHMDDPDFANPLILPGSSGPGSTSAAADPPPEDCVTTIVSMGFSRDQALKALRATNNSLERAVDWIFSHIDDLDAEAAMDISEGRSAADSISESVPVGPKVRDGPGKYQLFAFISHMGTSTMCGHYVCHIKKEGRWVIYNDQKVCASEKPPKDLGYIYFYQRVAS
How it was run: as §1

[6] = biological target: USP54 (UniProt Q70EL1)
How it was run: as §1

[7] = biological target: USP7 (UniProt Q93009)
How it was run: as §1

[8] = biological target: T5, USP8 (UniProt P40818)
T5 sequence (whole entry): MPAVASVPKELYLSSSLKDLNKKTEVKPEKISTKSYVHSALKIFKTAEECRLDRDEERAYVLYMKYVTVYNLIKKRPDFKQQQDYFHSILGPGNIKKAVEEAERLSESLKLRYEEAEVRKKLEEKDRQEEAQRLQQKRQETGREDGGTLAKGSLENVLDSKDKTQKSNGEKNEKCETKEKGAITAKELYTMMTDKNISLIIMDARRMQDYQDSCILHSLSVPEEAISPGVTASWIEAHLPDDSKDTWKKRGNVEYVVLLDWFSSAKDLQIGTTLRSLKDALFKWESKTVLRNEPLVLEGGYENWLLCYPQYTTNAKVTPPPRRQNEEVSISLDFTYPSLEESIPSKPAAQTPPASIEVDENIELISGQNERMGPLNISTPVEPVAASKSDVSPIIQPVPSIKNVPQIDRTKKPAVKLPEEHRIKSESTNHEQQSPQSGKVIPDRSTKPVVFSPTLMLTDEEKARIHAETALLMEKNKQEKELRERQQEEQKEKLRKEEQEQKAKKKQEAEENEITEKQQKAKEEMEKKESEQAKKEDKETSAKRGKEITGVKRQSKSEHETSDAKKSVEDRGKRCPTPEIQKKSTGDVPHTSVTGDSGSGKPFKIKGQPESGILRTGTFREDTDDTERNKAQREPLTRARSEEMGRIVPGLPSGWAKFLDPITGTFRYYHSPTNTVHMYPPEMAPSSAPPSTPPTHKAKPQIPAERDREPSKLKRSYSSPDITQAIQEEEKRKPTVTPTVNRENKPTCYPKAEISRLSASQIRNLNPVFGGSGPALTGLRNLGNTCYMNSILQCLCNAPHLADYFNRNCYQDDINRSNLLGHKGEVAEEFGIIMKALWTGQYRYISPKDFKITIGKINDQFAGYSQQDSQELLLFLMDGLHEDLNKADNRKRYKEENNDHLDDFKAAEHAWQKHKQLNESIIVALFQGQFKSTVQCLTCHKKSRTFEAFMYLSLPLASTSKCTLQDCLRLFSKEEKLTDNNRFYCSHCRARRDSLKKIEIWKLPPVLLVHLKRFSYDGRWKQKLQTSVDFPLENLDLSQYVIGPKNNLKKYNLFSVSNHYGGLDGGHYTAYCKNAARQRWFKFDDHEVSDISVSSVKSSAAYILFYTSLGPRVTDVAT
How it was run: as §1

[9] = biological target: USP9X (UniProt Q93008)
How it was run: as §1

[10] = biological target: UniProt O00487
How it was run: as §1

Measured: log2 ratio of Biotin-Ahx-Ub-VS probe labelling

Sequence of UniProt O00487 (O00487 whole entry): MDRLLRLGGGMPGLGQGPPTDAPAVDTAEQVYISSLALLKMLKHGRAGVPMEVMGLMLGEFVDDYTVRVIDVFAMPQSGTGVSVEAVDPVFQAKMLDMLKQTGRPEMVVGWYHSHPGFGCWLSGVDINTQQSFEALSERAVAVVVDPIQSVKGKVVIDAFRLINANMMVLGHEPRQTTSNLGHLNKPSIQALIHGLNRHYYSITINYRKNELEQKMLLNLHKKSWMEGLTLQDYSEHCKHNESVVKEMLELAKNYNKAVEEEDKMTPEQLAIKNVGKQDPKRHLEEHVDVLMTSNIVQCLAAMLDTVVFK
Sequence of USP7 (Q93009 whole entry, looked up): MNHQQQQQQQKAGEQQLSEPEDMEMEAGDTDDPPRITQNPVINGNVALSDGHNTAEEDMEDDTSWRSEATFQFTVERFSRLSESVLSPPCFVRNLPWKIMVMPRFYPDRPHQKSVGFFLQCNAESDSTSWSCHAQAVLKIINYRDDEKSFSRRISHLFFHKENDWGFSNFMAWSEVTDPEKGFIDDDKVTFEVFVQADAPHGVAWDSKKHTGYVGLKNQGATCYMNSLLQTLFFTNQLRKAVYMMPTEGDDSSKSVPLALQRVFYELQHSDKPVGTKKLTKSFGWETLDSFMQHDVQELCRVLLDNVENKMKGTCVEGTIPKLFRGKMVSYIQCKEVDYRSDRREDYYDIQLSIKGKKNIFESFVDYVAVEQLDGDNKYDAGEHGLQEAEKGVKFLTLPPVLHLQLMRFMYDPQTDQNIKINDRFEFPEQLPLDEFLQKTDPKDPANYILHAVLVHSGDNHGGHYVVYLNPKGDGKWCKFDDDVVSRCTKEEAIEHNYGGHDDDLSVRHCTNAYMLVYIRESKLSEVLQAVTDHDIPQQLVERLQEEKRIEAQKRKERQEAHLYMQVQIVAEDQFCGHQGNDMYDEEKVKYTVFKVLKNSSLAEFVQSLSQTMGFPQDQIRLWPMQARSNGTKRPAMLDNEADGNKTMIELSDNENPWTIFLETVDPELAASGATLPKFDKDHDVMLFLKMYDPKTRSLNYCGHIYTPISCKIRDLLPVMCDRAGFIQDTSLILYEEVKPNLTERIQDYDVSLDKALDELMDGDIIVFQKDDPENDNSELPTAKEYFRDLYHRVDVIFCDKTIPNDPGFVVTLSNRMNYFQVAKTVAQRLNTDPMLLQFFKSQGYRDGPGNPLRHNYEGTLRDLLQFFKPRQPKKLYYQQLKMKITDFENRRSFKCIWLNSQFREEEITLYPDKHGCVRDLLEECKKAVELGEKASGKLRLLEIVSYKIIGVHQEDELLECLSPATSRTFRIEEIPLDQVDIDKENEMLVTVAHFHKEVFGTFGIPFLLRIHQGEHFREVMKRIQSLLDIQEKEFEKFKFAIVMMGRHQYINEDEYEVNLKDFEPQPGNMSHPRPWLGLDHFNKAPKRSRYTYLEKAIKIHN
Sequence of USP9X (Q93008 whole entry): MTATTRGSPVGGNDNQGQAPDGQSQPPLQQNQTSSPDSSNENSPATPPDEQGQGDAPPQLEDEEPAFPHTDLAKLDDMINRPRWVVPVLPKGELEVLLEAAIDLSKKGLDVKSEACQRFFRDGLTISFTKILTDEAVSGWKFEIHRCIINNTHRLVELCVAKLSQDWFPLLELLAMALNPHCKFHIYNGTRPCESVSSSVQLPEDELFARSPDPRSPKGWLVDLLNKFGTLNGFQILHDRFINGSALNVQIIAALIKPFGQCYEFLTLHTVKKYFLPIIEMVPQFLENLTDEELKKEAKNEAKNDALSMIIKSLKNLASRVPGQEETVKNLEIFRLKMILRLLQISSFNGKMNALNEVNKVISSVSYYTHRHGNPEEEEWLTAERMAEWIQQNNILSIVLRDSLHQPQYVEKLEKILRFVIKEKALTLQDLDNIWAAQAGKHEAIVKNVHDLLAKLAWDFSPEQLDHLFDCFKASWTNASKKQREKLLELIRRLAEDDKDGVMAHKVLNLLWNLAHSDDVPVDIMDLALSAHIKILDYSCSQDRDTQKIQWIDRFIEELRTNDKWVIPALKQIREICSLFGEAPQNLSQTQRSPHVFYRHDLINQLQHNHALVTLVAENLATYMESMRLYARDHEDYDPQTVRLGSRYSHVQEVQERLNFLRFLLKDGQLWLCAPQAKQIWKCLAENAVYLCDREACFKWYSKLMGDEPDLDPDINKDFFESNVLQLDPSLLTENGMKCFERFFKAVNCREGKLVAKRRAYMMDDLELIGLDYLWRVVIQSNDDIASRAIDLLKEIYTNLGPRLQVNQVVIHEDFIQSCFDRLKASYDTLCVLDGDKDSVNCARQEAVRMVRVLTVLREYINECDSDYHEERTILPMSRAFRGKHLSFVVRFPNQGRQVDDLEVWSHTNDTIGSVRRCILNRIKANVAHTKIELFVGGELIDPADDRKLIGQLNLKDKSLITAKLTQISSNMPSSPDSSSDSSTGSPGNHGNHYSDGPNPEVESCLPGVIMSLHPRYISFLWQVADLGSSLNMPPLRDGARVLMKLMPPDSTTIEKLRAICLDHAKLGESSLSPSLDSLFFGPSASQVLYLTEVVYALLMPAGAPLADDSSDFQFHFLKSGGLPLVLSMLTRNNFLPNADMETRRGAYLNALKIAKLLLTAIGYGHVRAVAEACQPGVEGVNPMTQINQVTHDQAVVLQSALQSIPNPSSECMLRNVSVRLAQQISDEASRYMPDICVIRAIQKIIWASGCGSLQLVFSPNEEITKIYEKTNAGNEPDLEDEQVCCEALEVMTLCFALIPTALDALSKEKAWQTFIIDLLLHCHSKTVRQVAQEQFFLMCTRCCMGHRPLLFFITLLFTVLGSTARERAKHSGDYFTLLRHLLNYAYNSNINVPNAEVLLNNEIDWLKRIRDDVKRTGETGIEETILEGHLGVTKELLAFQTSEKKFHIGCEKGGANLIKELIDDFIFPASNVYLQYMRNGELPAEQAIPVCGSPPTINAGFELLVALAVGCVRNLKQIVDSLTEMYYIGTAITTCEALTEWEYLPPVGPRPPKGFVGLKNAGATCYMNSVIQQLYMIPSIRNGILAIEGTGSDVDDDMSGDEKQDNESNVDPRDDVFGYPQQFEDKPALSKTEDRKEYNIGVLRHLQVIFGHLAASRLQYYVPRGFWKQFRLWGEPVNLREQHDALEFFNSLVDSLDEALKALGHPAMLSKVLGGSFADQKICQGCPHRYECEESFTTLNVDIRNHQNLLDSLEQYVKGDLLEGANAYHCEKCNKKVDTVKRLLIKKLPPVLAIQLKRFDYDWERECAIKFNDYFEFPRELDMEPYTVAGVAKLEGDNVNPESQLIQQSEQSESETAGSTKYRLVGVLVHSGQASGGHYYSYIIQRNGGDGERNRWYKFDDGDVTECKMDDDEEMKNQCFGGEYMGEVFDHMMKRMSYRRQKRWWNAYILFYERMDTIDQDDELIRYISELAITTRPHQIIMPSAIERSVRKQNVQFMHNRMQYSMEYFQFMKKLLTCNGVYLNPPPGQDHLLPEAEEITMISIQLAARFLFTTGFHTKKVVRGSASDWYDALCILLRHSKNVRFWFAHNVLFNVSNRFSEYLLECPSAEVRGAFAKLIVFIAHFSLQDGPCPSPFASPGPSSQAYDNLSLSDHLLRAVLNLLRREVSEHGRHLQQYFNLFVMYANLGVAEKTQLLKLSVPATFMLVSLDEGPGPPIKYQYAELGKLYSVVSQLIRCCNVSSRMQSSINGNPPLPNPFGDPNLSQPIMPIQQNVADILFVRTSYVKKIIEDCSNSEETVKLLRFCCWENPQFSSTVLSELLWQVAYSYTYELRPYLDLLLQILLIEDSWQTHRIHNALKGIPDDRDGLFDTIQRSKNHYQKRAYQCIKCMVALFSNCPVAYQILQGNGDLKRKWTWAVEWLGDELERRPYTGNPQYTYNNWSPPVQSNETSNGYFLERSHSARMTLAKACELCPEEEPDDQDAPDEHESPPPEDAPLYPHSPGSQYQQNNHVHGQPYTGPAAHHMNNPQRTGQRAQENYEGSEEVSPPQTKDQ
Sequence of USP46 (P62068 whole entry): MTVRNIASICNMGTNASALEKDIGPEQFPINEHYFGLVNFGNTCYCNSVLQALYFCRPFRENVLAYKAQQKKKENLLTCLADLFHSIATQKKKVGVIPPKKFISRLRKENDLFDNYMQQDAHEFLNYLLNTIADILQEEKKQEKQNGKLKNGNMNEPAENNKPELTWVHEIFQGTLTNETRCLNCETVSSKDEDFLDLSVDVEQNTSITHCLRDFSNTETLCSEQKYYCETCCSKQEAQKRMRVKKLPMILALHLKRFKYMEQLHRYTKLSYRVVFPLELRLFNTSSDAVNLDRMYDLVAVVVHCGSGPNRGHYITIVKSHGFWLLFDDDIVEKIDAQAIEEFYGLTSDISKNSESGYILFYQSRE

NC(=O)C1CCCN(C(=O)CCl)C1 (stereo not given)
inactive: [1] -0.105 | [2] 0.15 | [3] -0.831 | [4] -0.259 | [5] -0.0828 | [6] 0.785 | [7] -0.0546 | [8] -0.122 | [9] -0.029 | [10] -0.0923
